# In the supplement of paper PMC6555819:
# What was measured:
# Assay in all cases: PBM binding z-score (relative to random genomic background probes); higher = stronger binding; sequences stand for … in GC…GCGATTGACAGCGTAGAATGAAGG
# [1] = test system: FXR:RXRa (NR concentration 270 nM, RXRa partner concentration 90 nM)
# Outline: (§1)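 Regression normalization was applied to scanned fluorescence from custom Agilent 4×180K protein-binding microarrays. Before scanning, arrays were incubated 1 h with ligand-free nuclear receptor dimers, and binding was detected with antibodies against each partner (one per run). Binding z-scores use the random background probes as reference.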
# [2] = test system: LXRa:RXRa (NR concentration 270 nM, RXRa partner concentration 90 nM)
# Outline: as §1
# [3] = test system: LXRa homodimer (NR concentration 270 nM)
# Outline: as §1
# [4] = test system: LXRb:RXRa (NR concentration 270 nM, RXRa partner concentration 90 nM)
# Outline: as §1
# [5] = test system: LXRb homodimer (NR concentration 270 nM)
# Outline: as §1
# [6] = test system: PPARa:RXRa (NR concentration 270 nM, RXRa partner concentration 90 nM)
# Outline: as §1
# [7] = test system: PPARg:RXRa (NR concentration 180 nM, RXRa partner concentration 90 nM)
# Outline: as §1
# [8] = test system: PPARg:RXRa 270nM:90nM, anti-RXR (NR concentration 270 nM, RXRa partner concentration 90 nM)
# Outline: as §1
# [9] = test system: PPARg:RXRa 30nM:10nM, anti-RXR (NR concentration 30 nM, RXRa partner concentration 10 nM)
# Outline: as §1
# [10] = test system: PPARg:RXRa 90nM:30nM, anti-RXR (NR concentration 90 nM, RXRa partner concentration 30 nM)
# Outline: as §1
# [11] = test system: PPARg:RXRa DBDmut IVT, anti-RXR (DBD mutation: RXRa K156A/R161A, NR concentration 270 nM, RXRa partner concentration 90 nM)
# Outline: as §1
# [12] = test system: PPARg:RXRa IVT, anti-PPARg (NR concentration 270 nM, RXRa partner concentration 90 nM)
# Outline: as §1
# [13] = test system: PPARg DBDmut:RXRa IVT, anti-PPARg (DBD mutation: PPARg1 K132A/R137A, NR concentration 270 nM, RXRa partner concentration 90 nM)
# Outline: as §1
# [14] = test system: PPARg DBDmut IVT, anti-PPARg (DBD mutation: PPARg1 K132A/R137A, NR concentration 270 nM)
# Outline: as §1
# [15] = test system: PPARg homodimer (NR concentration 180 nM)
# Outline: as §1
# [16] = test system: PXR:RXRa (NR concentration 270 nM, RXRa partner concentration 90 nM)
# Outline: as §1
# [17] = test system: PXR homodimer (NR concentration 270 nM)
# Outline: as §1
# [18] = test system: RARa:RXR (NR concentration 270 nM, RXRa partner concentration 90 nM)
# Outline: as §1
# [19] = test system: RARa homodimer (NR concentration 270 nM)
# Outline: as §1
# [20] = test system: RARb:RXRa (NR concentration 270 nM, RXRa partner concentration 90 nM)
# Outline: as §1
Sequence,PBM binding z-score [1],PBM binding z-score [2],PBM binding z-score [3],PBM binding z-score [4],PBM binding z-score [5],PBM binding z-score [6],PBM binding z-score [7],PBM binding z-score [8],PBM binding z-score [9],PBM binding z-score [10],PBM binding z-score [11],PBM binding z-score [12],PBM binding z-score [13],PBM binding z-score [14],PBM binding z-score [15],PBM binding z-score [16],PBM binding z-score [17],PBM binding z-score [18],PBM binding z-score [19],PBM binding z-score [20]
CCGACTGGGGCAAGGCTACCATAACGCACAGCCA,-0.0743,-0.335,-0.467,-0.273,-1.05,-0.00984,1.08,0.83,-0.201,0.0921,2.56,2.89,-0.229,-0.37,-0.287,-0.481,-0.488,-0.164,-0.086,0.763
TAGCCTAGGTCATGCGCGCCAGTATAGTGTCGGC,4.7,3.47,0.451,2.36,0.289,3.98,2.68,2.89,0.197,1.79,2,3.17,0.974,0.266,2.85,1.55,-0.618,2.62,-0.473,3.74
CGTCCAAGGTCATAGGAGGTCAGTGATGACAGAT,7.57,7.22,5.1,5.96,1.02,5.77,5.63,5.82,2.23,4.02,3.37,4.38,0.469,0.243,3.94,6.6,3.48,5.69,2.24,5.32
CCAGAGAGGTGAAAGGTAACTCAGTCTGGTACGC,1.97,1.72,-0.386,1.72,-0.316,4.52,6.53,6.32,4.89,6.42,3.73,4.05,0.0614,-0.0478,2.31,2.19,0.131,3.44,0.813,2.39
ACTATTAGTTTAGACGAGGGCAACCGATAGGTTG,0.453,0.483,0.356,0.275,0.368,0.386,0.651,0.246,-0.0368,-0.045,0.00795,0.402,0.0772,1.14,0.811,1.29,0.902,1.26,1.02,1.25
GCTGCTAGGTCAGGTTGGGCAGCTAACGGGTACG,1.01,0.624,-0.384,0.136,-0.285,0.991,0.332,0.824,-0.181,0.136,2.83,1.93,-0.639,-0.804,0.77,-0.238,-0.455,0.335,-0.329,3.17
AGTCAAAGTTCAGGACGAGGAAACGTAAAGCACG,3.83,3.6,0.784,1.92,0.307,3.21,5.02,5.02,2.33,4.27,-0.351,1.46,0.63,0.55,1.71,2.42,0.845,2.26,-0.0138,4.25
ATAGAAAGGTCGTGAGGTGAGTATACAGAAAGGC,4.9,3.76,0.49,3.4,0.703,4.86,4.33,4.37,2.46,3.57,0.952,2.43,1.91,1.19,2,3.19,0.712,4.26,1.11,3.97
CCTGCTGGGCCACGAAAGGTCATTGATTCAGTGA,3.41,5.49,4.48,4.19,0.0525,4.2,1.59,3.23,0.385,2.27,1.93,2.25,-0.596,-0.339,5.05,5.52,1.38,5.76,2.23,4.05
GCATATAGGTAATACACGGTGAAAGTCCGATTGT,0.145,0.988,0.163,-0.0915,-0.496,0.9,0.912,0.806,0.349,0.684,3.87,2.67,0.895,1.01,0.267,0.213,0.115,0.564,0.666,-0.0307
CCTAACGGGTCACTCCAGGTTATAGCATCGGAGT,3.94,7.24,1.46,4.81,0.101,3.5,2.32,2.54,0.338,1.43,1.88,2.52,-0.282,-0.298,1.23,4.32,0.412,2.86,0.233,3.15
GCTATTAGTTGAAAGGACAACCGAATGATTCTCG,-0.0393,-0.0503,-0.151,-0.41,-0.0299,0.0455,0.857,1.45,0.556,0.958,0.447,-0.166,0.553,0.18,0.735,-0.372,0.0666,-0.189,1.02,1.32
ACTATTAGTTTACTTAGGGCAACCGATACGACGC,0.0954,0.173,0.422,0.0496,0.375,0.0302,0.985,0.261,0.394,0.541,0.826,0.924,0.857,1.39,0.166,0.669,1.14,0.64,0.904,1.04
CCTCGGAGGACAGCAGGAGGTCAGAGCTGCCAGA,0.706,1.02,0.292,0.728,-0.764,1.48,-0.245,-0.0312,-1.08,-0.248,-0.448,-0.212,-1.03,-2.54,1.7,1.55,0.245,1.79,0.518,2.62
ATCTCTAGGTATAAGTTCAGTGAATCCCGAGGAT,0.24,0.542,0.507,0.379,0.825,1.77,2.79,4.45,2.94,4.55,0.227,0.858,1.41,1.22,0.751,1.44,2.32,0.493,1.02,1.73
GGAACGAGGGCATTCGAGTTGATAGTATGGCGAT,1.62,1.71,-0.324,0.436,-0.544,1.62,1.13,1.22,0.197,0.753,3,2.29,-0.142,-0.408,-0.115,4.11,1.45,0.744,0.0734,1.98
CGAACTAGGTCATCCCGGACAGTGAATACATTGA,4.18,2.56,0.912,2.09,0.361,4.71,7.36,6.47,3.85,6.17,7.94,8.33,3.25,4.44,4.1,1.56,0.96,2.24,1.88,3.69
ACTCTTAGTTGACTTAGGGCAACCGATACGACGC,0.556,0.443,0.285,0.398,0.941,0.448,0.905,0.0993,0.38,0.299,0.723,0.491,1.1,1.39,0.782,0.578,0.291,0.777,0.704,1.04
CCTACTGGGCCATTCACAGGTCATTGATCATATG,0.864,2.27,4.05,2.21,-0.0927,2.62,1.27,2.04,0.468,1.3,4.38,4.07,0.164,0.233,1.37,2.11,0.599,2.4,0.567,2.03
CGTCCAAGGTCATAGGAGATCAGTGAAGACAGAT,6.93,5.5,1.32,3.92,0.511,5.4,4.74,4.9,2.45,3.71,3.22,3.43,1.2,0.671,2.99,4.44,1.37,4.47,0.926,4.89
TCTTGTAGATCAGCAGTTTAAGAAAGCTGGCCAA,0.068,-0.0226,-0.271,0.182,-0.0391,0.33,-0.762,1.27,2.68,2.09,1.44,0.0506,0.167,0.0418,-0.0273,0.249,-0.18,0.328,0.193,-0.0976
CCTTACGGGCCAAGGTTATAGCACGGGTGGTACG,-0.197,0.16,-0.442,-0.247,-0.834,0.498,0.573,0.597,-0.309,-0.163,-0.837,-0.312,-1.25,-0.861,0.309,0.0685,-0.372,0.242,0.00233,1.13
ACTAGCAGGCCAAGTTTGGGTTACTCAAACAAAG,-0.336,-0.429,-0.394,-0.296,-0.552,-0.051,-0.32,-0.325,-0.354,-0.657,0.764,0.439,-1.56,-0.888,-0.611,-0.324,-0.543,0.00564,-0.953,0.389
GTACCAAGGTGAATATGTCGTTGATGAGTAGGCG,0.455,0.146,-0.0291,-0.0194,-0.329,0.873,0.753,0.42,0.0719,0.185,1.28,1.95,0.633,0.3,1.32,-0.126,0.282,0.44,0.46,1.22
TATACAGGGTCAAAGGCGAGAGTACGAATGTCGA,7.01,6.18,2.21,4.53,2.51,6.19,7.72,6.81,3.94,6.47,2.19,4.69,2.38,1.65,2.22,3.85,0.6,4.91,0.979,4.45
CCTACTGGGCCACGAAAGGTCATTAATTCAGTGA,3.16,4.95,4.76,4.24,0.358,4.48,4.47,4.57,1.99,3.83,5.58,5.87,1.7,0.266,3.46,5.12,1.71,5.32,1.1,3.79
TCTTGTAGATCAGCAGGTTAAGAATGCTGGCCAA,-0.0205,0.0347,-0.38,0.151,-0.573,0.607,-0.224,1.26,2.68,2.04,1.36,0.428,-0.195,-0.491,0.12,0.00264,-0.0255,0.239,-0.0617,0.12
TCATATAGGTAAAGGTCAAAGTCGAACGATATGA,6.53,6.13,4.7,5.5,2.62,6.15,7.64,6.9,6.04,7.15,4.49,5.4,2.71,1.9,5.15,5.54,1.88,6.36,3.75,5.17
